Where “and” joins values, the source holds several entries; their conditions need not be identical. Equal values may be shown once. Inconclusive results are not listed. Calls of active or inactive are those of the source. Unless noted, calls follow the shape of the dose curve; as a rule, active = well fitted curve in the direction sought with a large enough effect; inconclusive = small, poorly fitted or top-dose-only effect, or another doubt; inactive = no such curve, though single readings can be large; an effect the other way counts as inactive or inconclusive.
Experiment: qHTS assay for small molecule agonists of the antioxidant response element (ARE) signaling pathway measured by Nrf2-dependant transcriptional activity (AID 720636; active = well fitted curve in the direction sought with a large enough effect in the repeat runs; an effect the other way counts as inactive or inconclusive; also: potency is read from the fitted curve at half-maximal effect;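 as to activation: HepG2 cells with an ARE-driven luciferase reporter; % of control where 0% means no effect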)
Conditions: ARE-luc HepG2, Nrf2 luciferase reporter, 16 h; series mostly up to 92.4 µM; activation: at the top concentration
How it was run: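 Reporter gene assay, HepG2 ARE-luc: 16 hr compound, 37 C, 5% CO2; read-out luciferase luminescence.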

Structure (SMILES) | activation | Potency
CC/C(=C(\c1ccc(O)cc1)c1ccc(OCCN(C)C)cc1)c1ccccc1 | -4.59% (inactive) | –
[Cl][Sn]([c]1ccccc1)([c]1ccccc1)[c]1ccccc1 | – | 0.486 µM (active)
CC[C@H](C)[C@H]1O[C@]2(C=C[C@@H]1C)C[C@@H]1C[C@@H](C/C=C(\C)[C@@H](O[C@H]3C[C@H](OC)[C@@H](O[C@H]4C[C@H](OC)[C@@H](NC)[C@H](C)O4)[C@H](C)O3)[C@@H](C)/C=C/C=C3\CO[C@@H]4[C@H](O)C(C)=C[C@@H](C(=O)O1)[C@]34O)O2 | -4.68% (inactive) | –
S=C([S-])NCCNC(=S)[S-].[Mn+2] | – | 61.1 µM (active)
c1ccc2cc3c(ccc4ccccc43)cc2c1 | – | 30.6 µM (active)

Experiment: qHTS assay for small molecule agonists of the antioxidant response element (ARE) signaling pathway measured by Nrf2-dependant transcriptional activity - cell viability counter screen (AID 720653; active = well fitted curve in the direction sought with a large enough effect in the repeat runs; an effect the other way counts as inactive or inconclusive; also: potency is read from the fitted curve at half-maximal effect)
Conditions: ARE-bla HepG2 viability, CellTiter-Glo ATP luminescence, 16 h; max response: stronger effect = lower value
How it was run: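 ARE-bla HepG2 cells treated with compounds for 16 h at 37C; this counter screen measures viability as intracellular ATP by CellTiter-Glo luminescence after 30 min at room temperature.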

Structure (SMILES) | Potency
CC/C(=C(\c1ccc(O)cc1)c1ccc(OCCN(C)C)cc1)c1ccccc1 | 25.1 µM (active)
[Cl][Sn]([c]1ccccc1)([c]1ccccc1)[c]1ccccc1 | 0.891 µM (active)
CCC[CH2][Sn]([CH2]CCC)([CH2]CCC)[O]C(=O)c1ccccc1 | 3.98 µM (active)
CC[C@H](C)[C@H]1O[C@]2(C=C[C@@H]1C)C[C@@H]1C[C@@H](C/C=C(\C)[C@@H](O[C@H]3C[C@H](OC)[C@@H](O[C@H]4C[C@H](OC)[C@@H](NC)[C@H](C)O4)[C@H](C)O3)[C@@H](C)/C=C/C=C3\CO[C@@H]4[C@H](O)C(C)=C[C@@H](C(=O)O1)[C@]34O)O2 | 25.1 µM (active)

Experiment: qHTS Assay for Identifying Gametocytocidal Compounds (AID 743244); also: potency is read from the fitted curve at half-maximal effect;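 as to max response: % is scaled to controls: 0 for no effect and ±100 for the full control effect; actives lower the fluorescent signal which means gametocytes are killed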
Conditions: P. falciparum 3D7 stage III-V gametocytes, alamarBlue, 72 h; max response: stronger effect = lower value
How it was run: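 3D7 gametocytes, stages III–V, 20,000/well; cpd 72 h, 37 °C/5% CO2; + alamarBlue 24 h; fluor. Ex 525/Em 598.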

Structure (SMILES) | max response | Potency
O=C(O)CN(CCN(CC(=O)O)CC(=O)O)CC(=O)O | 12.5% (inactive) | –
CC[C@@H](C(=O)[C@@H](C)[C@@H](O)[C@H](C)[C@@H]1O[C@@H]([C@@H](CC)C(=O)O)CC[C@@H]1C)[C@H]1O[C@]2(C=C[C@@H](O)[C@]3(CC[C@@](C)([C@H]4CC[C@](O)(CC)[C@H](C)O4)O3)O2)[C@H](C)C[C@@H]1C | – | 235 nM (active)
CCC(C(=O)O)C1OC(C(C)C(O)C(C)C(=O)C(CC)C2OC3(C=CC(O)C4(CCC(C)(C5CCC(O)(CC)C(C)O5)O4)O3)C(C)CC2C)C(C)CC1C (centres undefined) | – | 60.5 nM (active)
C[C@H]1[C@@H](OC(=O)CCC(=O)O)O[C@@H]2OC3(C)CC[C@H]4[C@H](C)CC[C@@H]1[C@@]24OO3 | – | 66.2 nM (active)
C=Cc1c(C)c2cc3nc(cc4[nH]c(cc5nc(cc1[nH]2)C(C)=C5CCC(=O)OC)c(CCC(=O)O)c4C)[C@@]1(C)C3=CC=C(C(=O)OC)[C@H]1C(=O)OC | – | 894 nM (active)
COC12CC[C@@]3(C[C@@H]1C(C)(O)C(C)(C)C)[C@H]1Cc4ccc(O)c5c4[C@@]3(CCN1CC1CC1)[C@H]2O5 (some centres undefined) | – | 31600 nM (active)
COC(=O)C[C@](O)(CCCC(C)(C)O)C(=O)O[C@@H]1C(OC)=CC23CCCN2CCc2cc4c(cc2[C@H]13)OCO4 (some centres undefined) | – | 83.3 nM (active)
COC(C(=O)C(O)C(C)O)C1Cc2cc3cc(OC4CC(OC5CC(O)C(O)C(C)O5)C(O)C(C)O4)c(C)c(O)c3c(O)c2C(=O)C1OC1CC(OC2CC(OC3CC(C)(O)C(O)C(C)O3)C(O)C(C)O2)C(O)C(C)O1 (centres undefined) | – | 1120 nM (active)
CC[C@@]1([C@@H]2O[C@@H]([C@H]3O[C@@](O)(CO)[C@H](C)C[C@@H]3C)C[C@@H]2C)CC[C@H]([C@]2(C)CC[C@]3(C[C@H](O)[C@@H](C)[C@@H]([C@@H](C)[C@@H](OC)[C@H](C)C(=O)O)O3)O2)O1 (stereo in doubt) | – | 891 nM (active) and 166 nM (active)
C[C@@H]1[C@H](O)[C@@H](C)/C=C/C=C/CC/C=C/C=C/C=C/C=C/[C@H](O[C@H]2O[C@@H](C)[C@H](O)[C@@H](N)[C@H]2O)CC2O[C@](O)(C[C@@H](O)[C@H](O)CC[C@@H](O)C[C@@H](O)C[C@@H](O)CC(=O)O[C@H]1C)C[C@H](O)[C@H]2C(=O)O | -9.77% (inactive) | –
CN(C)C(=O)CCSC(SCCC(=O)O)c1cccc(/C=C/c2ccc3ccc(Cl)cc3n2)c1 (centres undefined) | 41.4% (inactive) | –

Experiment: qHTS assay for cell viability of the p53RE-bla HCT-116 cell line (AID 743292); also: potency is read from the fitted curve at half-maximal effect; nearly all actives have a fitted effect of over 55% in size
Conditions: p53RE-bla HCT-116 viability, ATP luminescence, 16 h; series mostly up to 95 µM; activity change, negative = cytotoxicity: at the top concentration
How it was run: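 Readout: CellTiter-Glo luminescence after 30 min RT. Treatment: compounds in DMSO, 16 h, 37 C. Cells: CellSensor p53RE-bla HCT-116, 4,000/well, preincubated 5 h.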

Structure (SMILES) | Potency
[Cl][Sn]([c]1ccccc1)([c]1ccccc1)[c]1ccccc1 | 7.94 µM (active)
CCC[CH2][Sn]([CH2]CCC)([CH2]CCC)[O]C(=O)c1ccccc1 | 6.31 µM (active)
CC[C@H](C)[C@H]1O[C@]2(C=C[C@@H]1C)C[C@@H]1C[C@@H](C/C=C(\C)[C@@H](O[C@H]3C[C@H](OC)[C@@H](O[C@H]4C[C@H](OC)[C@@H](NC)[C@H](C)O4)[C@H](C)O3)[C@@H](C)/C=C/C=C3\CO[C@@H]4[C@H](O)C(C)=C[C@@H](C(=O)O1)[C@]34O)O2 | 28.2 µM (active)

Experiment: qHTS profiling for inhibitors of Plasmodium falciparum (3D7) proliferation (AID 743322);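 also: infected erythrocytes exposed to compound for 72 h before lysis; 100% = DMSO vehicle wells and 0% = 0.29 µM artemisinin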
Conditions: P. falciparum 3D7 proliferation; at 28.7 µM (top of the series) unless noted
How it was run: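 Erythrocytes infected with P. falciparum (0.3% parasitemia, 2.5% hematocrit) incubated with compounds 72 h at 37 C, 5% CO2. Lysis with saponin/Triton buffer containing SYBR Green I, overnight at room temperature in the dark; DNA fluorescence (485/535 nm) normalised to 0.29 uM artemisinin and DMSO.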

Structure (SMILES) | remaining parasite growth % (stronger effect = lower value) [%]
CSc1cccc(NC(=O)CC[C@H]2O[C@@H]3O[C@]4(C)CC[C@H]5[C@H](C)CC[C@@H]([C@@H]2C)[C@@]35OO4)c1 | -0.517
O=C1C(=O)c2ccccc2C(O)=C1C1CCC2(CC1)OOC1(O2)C2CC3CC(C2)CC1C3 (centres undefined) | 0.339
C[C@@H]1[C@@H](CC(C[C@H]2O[C@@H]3O[C@]4(C)CC[C@@H]5[C@H](C)CC[C@@H]([C@H]2C)[C@@]35OO4)C(=O)NCc2ccc(F)cc2)O[C@@H]2O[C@]3(C)CC[C@H]4[C@H](C)CC[C@@H]1[C@@]24OO3 (some centres undefined) | -0.677
C[C@H]1[C@@H](CCC(=O)Nc2ccc(F)cc2)O[C@@H]2O[C@]3(C)CC[C@@H]4[C@H](C)CC[C@@H]1[C@@]24OO3 | -0.086
CCCCN(CCCC)CCC(OC(=O)O[C@H]1CCC[C@]2(C1)OOC1(O2)C2CC3CC(C2)CC1C3)c1cc2c(Cl)cc(Cl)cc2c2cc(C(F)(F)F)ccc12 (some centres undefined) | -0.262
CCCCN(CCCC)CCC(OC(=O)O[C@@H]1CCC[C@]2(C1)OOC1(O2)C2CC3CC(C2)CC1C3)c1cc2c(Cl)cc(Cl)cc2c2cc(C(F)(F)F)ccc12 (some centres undefined) | -0.394

— PubChem BioAssay (NCATS)
